{"source": "PubChem BioAssay (NCATS)", "note": "Records with an inconclusive call do not appear. A number with no mark means an inactive call. The source made the active and inactive calls. Calls follow the shape of the dose curve; as a rule, active = well fitted inhibition curve with a large enough effect; inconclusive = small, poorly fitted or top-dose-only effect; inactive = no such curve, though single readings can be large or run the other way. % is scaled to controls: 0 for no effect and ±100 for the full control effect; potency is read from the fitted curve at half-maximal effect."}
{"target": "Rap guanine nucleotide exchange factor 4 (Homo sapiens) (UniProt Q8WZA2)", "sequence (Q8WZA2 whole entry, looked up)": "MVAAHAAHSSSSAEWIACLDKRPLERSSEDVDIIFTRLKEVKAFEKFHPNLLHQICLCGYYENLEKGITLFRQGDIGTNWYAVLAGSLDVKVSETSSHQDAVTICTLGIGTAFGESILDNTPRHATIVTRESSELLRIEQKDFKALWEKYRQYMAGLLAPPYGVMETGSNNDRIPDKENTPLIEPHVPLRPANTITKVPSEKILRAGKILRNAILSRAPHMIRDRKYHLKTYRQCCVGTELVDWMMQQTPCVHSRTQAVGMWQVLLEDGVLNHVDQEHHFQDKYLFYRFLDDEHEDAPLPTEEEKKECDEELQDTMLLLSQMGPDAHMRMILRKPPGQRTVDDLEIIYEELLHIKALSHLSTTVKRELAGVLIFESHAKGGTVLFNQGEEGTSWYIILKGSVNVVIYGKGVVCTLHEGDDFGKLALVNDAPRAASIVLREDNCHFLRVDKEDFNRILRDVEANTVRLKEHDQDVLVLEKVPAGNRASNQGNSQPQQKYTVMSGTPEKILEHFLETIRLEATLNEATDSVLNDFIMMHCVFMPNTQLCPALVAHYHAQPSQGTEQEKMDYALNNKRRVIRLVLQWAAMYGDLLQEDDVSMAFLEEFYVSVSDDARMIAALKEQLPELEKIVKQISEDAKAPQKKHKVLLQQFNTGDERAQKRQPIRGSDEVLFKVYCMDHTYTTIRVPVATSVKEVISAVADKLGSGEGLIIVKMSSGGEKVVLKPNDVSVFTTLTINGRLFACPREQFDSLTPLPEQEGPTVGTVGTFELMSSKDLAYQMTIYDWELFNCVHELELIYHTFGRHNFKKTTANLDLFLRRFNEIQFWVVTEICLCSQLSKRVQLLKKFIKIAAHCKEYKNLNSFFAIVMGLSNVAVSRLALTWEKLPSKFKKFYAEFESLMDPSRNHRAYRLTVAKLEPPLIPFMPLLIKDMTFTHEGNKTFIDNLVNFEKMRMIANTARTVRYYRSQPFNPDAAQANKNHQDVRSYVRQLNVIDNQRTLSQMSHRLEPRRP", "test": "Confirmatory qHTS for antagonist of cAMP-regulated guanine nucleotide exchange factor 4 (EPAC2) (AID 1645885); also: nearly all actives have a fitted effect of over 25% in size", "details": "EPAC2 Rap1B-BODIPY-GDP exchange fluorescence, biochemical; series mostly up to 12.7 µM; activity change, negative = inhibition: at the top concentration"}
{"smiles": "Nc1ccc(-c2c3ccc(=O)cc-3oc3cc(O)ccc23)c(C(=O)O)c1", "activity change, negative = inhibition": "274% [at 114 µM]"}
{"smiles": "O=C(N/N=C/c1c(O)n(-c2ccccc2Cl)c(=O)c2ccccc12)c1cccnc1", "activity change, negative = inhibition": "-29.7% [at 114 µM]"}
{"smiles": "CCCCN(C(=O)CSCC(=O)Nc1ccc(C)cc1)c1c(N)n(CCCC)c(=O)[nH]c1=O", "activity change, negative = inhibition": "-5.04%"}
{"smiles": "CCN(CC)c1ccc2oc(=O)c(C)nc2c1", "Potency": "75.7 µM (active)"}
{"smiles": "COc1cc2c(cc1OC)-c1cc(NC3CCCCC3)nc(=O)n1CC2", "activity change, negative = inhibition": "-12.6%"}
{"smiles": "CN(CCc1ccccn1)C(=O)Nc1ccc(F)cc1", "activity change, negative = inhibition": "-10.6% [at 114 µM]"}
{"smiles": "OC1C2CN3CCN(C2)CC1(Cc1ccccc1)C3", "note": "(stereo not drawn)", "activity change, negative = inhibition": "-6.3%"}
{"smiles": "COc1ccccc1C(=O)NC(CCSC)C(=O)NCc1ccccn1", "note": "(stereo not drawn)", "activity change, negative = inhibition": "-13.8%"}
{"smiles": "COc1cccc(C(=O)N(Cc2cc3ccc(C)cc3nc2N(C)C)C2CC2)c1OC", "Potency": "17.5 µM (active)"}
{"smiles": "COc1ccc(-c2nc3n(c(=O)c2C#N)CCS3)cc1", "activity change, negative = inhibition": "-4.61%"}
{"smiles": "CN(Cc1ccccc1)S(=O)(=O)c1ccc(Cl)c(C(=O)NCc2ccncc2)c1", "activity change, negative = inhibition": "24.1% [at 114 µM]"}
{"smiles": "COc1ccc(-c2nn(-c3ccccc3)cc2/C=N/n2cnnc2)cc1OC", "activity change, negative = inhibition": "45.7% [at 114 µM]"}
{"smiles": "COC(=O)c1ccc(/C=C2\\CCn3c2nc2cc(C(=O)O)ccc2c3=O)cc1", "activity change, negative = inhibition": "-21% [at 114 µM]"}
{"smiles": "CC(/C=C1\\SC(=S)N(C(C(=O)O)C(C)C)C1=O)=C\\c1ccccc1", "note": "(stereo not drawn)", "outcome": "inactive"}
{"smiles": "Nc1ccn(C2C=CC(CO)O2)c(=O)n1", "note": "(stereo not drawn)", "activity change, negative = inhibition": "-13.2% [at 114 µM]"}
{"smiles": "CC1CC1C(=O)OCC(=O)NNC(=O)COc1ccc(Br)cc1", "note": "(stereo not drawn)", "activity change, negative = inhibition": "-6.87%"}
{"smiles": "CCN(CC)c1ccc2cc(-c3nnc(Nc4ccc(C)cc4)s3)c(=O)oc2c1", "Potency": "5.36 µM (active)"}
{"smiles": "Cc1ccc(NC(=O)C2CCCN2S(=O)(=O)c2cccc3nsnc23)c(Br)c1", "note": "(stereo not drawn)", "outcome": "inactive [at 12.7 µM]"}
